In the supplement of paper PMC10849652:
Targets with a hit are over-represented here; the source holds about 8,800 in all. About 0.5% of all pairs of compound and target were hits.

Assays:
Assay in all cases: log2 fold change, soluble protein after heating vs DMSO (PISA); higher = thermal stabilisation; K562 lysate, 10 uM; active = over 0.2 and 3.5 SD of the protein, either way, in both replicates (recomputed)
[1] = compound: C1=CC=C(C=C1)[C@H](COC2=CC3=C(C=C2)NC(=O)N3)NC(=O)C4=CC=CN(C4=O)CC5=CC(=C(C=C5)F)F
Procedure, shortened: (§1)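 To prepare the extract, K562 pellets were dounce-homogenised in PBS pH 7.4 with 1 mM MgCl2, giving crude material at 1 mg/mL protein. This was treated with 10 μM compound for 30 min, then heated in aliquots for 3 min over 48°C-58°C before pooling and addition of NP-40 to 0.5% at 4°C. Centrifugation at 21,000xg for 90 min left soluble protein in the supernatant, which TMTpro 16plex LC-MS/MS quantified with equalised channel sums. Results are log-two fold changes in thermal stability compared with solvent controls, from duplicates.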

[2] = compound: CC1=C(SC2=C1C(=N[C@H](C3=NN=C(N32)C)CC(=O)N)C4=CC=C(C=C4)Cl)C
Procedure, shortened: as §1

[3] = compound: CC1=C2C(=CC=C1)N=C(N(C2=O)C3=CC=CC=C3C)CN4C=NC5=C(N=CN=C54)N
Procedure, shortened: as §1

[4] = compound: Cc1sc2c(c1C)C(c1ccc(Cl)cc1)=N[C@@H](CC(=O)OC(C)(C)C)c1nnc(C)n1-2
Procedure, shortened: as §1

[5] = compound: c1ccc([C@@H]2C[C@H]2NC2CCNCC2)cc1
Procedure, shortened: as §1

IRAK-1-4 Inhibitor I = compound: C1COCCN1CCN2C3=CC=CC=C3N=C2NC(=O)C4=CC(=CC=C4)[N+](=O)[O-] [IRAK-1-4 Inhibitor I]
Procedure, shortened: as §1

Measured: log2 fold change

CHAC2 (UniProt Q8WUX2)
UniProt Q8WUX2, sequence (Q8WUX2 whole entry, looked up): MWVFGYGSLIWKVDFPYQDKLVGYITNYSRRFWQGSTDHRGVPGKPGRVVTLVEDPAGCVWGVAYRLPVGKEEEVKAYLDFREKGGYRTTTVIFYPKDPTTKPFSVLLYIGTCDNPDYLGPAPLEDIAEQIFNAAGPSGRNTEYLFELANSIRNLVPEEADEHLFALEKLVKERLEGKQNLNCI
active: [5] 0.344
inactive: [1] 0.079 | [2] 0.005 | [3] 0.028 | [4] -0.025

CASC4 (UniProt Q6P4E1)
inactive: [1] -0.008 | [2] 0.027 | [3] 0.039 | [4] -0.015 | [5] -0.055

CDK5RAP3 isoform 4 (UniProt Q96JB5)
inactive: [1] -0.011 | [2] -0.018 | [3] 0.022 | [4] -0.01 | [5] -0.154

ATG10 (UniProt Q9H0Y0)
inactive: [1] 0.008 | [2] 0 | [3] -0.057 | [4] 0.047 | [5] 0.076

CEP76 (UniProt Q8TAP6)
inactive: [1] -0.009 | [2] -0.01 | [3] -0.043 | [4] 0.002 | [5] -0.027

BET1 (UniProt O15155)
inactive: [1] -0.053 | [2] 0.013 | [3] 0.032 | [4] 0.038 | [5] 0.009

CDS2 (UniProt O95674)
inactive: [1] 0.01 | [2] 0.004 | [3] -0.056 | [4] -0.034 | [5] -0.024

AURKAIP1 (UniProt Q9NWT8)
inactive: [1] 0.05 | [2] 0.032 | [3] -0.014 | [4] 0.024 | [5] 0.034

CAMK2B (UniProt Q13554)
inactive: [1] 0.036 | [2] -0.052 | [3] -0.032 | [4] -0.056 | [5] -0.091

BUB1B isoform 3 (UniProt O60566)
inactive: [1] -0.013 | [2] -0.005 | [3] 0.027 | [4] -0.003 | [5] 0.02

CDK5 (UniProt Q00535)
inactive: [1] -0.01 | [2] -0.03 | [3] -0.021 | [4] 0.002 | [5] -0.02

BNIP3 (UniProt Q12983)
inactive: [1] 0.034 | [2] -0.053 | [4] -0.023 | [5] -0.074

ATE1 (UniProt O95260)
inactive: [1] 0 | [2] 0.07 | [5] -0.125

CAD (UniProt H7BZB3)
inactive: [3] -0.011 | [5] -0.003

BMT2 (UniProt Q1RMZ1)
inactive: [5] 0.123

BCORL1 isoform 3 (UniProt Q5H9F3)
inactive: IRAK-1-4 Inhibitor I -0.141 | [3] 0.029 | [4] 0 | [5] -0.382

BRAF, A0A2R8Y8E0
inactive: [3] -0.13

CENPV (UniProt Q7Z7K6)
UniProt Q7Z7K6, sequence (Q7Z7K6 whole entry, looked up): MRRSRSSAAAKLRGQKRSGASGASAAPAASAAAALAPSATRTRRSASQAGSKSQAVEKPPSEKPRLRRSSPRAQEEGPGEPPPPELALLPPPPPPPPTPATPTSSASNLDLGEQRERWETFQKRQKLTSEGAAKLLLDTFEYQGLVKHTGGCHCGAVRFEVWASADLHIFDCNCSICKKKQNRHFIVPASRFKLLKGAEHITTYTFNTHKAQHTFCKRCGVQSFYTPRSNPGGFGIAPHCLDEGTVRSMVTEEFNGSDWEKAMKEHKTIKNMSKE
inactive: [1] 0.059 | [2] -0.217 | [3] -0.201 | [5] 0.166

C15orf39 (UniProt Q6ZRI6)
inactive: [1] -0.095 | [2] 0.049 | [4] 0.032 | [5] 0.161

CCND3 (UniProt P30281)
UniProt P30281, sequence (P30281 whole entry, looked up): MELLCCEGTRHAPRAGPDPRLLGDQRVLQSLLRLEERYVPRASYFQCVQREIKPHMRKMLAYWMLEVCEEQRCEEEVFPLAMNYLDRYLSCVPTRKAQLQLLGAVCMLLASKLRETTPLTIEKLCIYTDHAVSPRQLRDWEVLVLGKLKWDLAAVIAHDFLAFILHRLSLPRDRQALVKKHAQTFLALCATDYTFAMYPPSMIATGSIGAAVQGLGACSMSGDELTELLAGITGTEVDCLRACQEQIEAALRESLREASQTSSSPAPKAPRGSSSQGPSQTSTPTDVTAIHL
inactive: [1] 0.043 | [2] 0.051 | [4] 0.036 | [5] -0.023

BTRC (UniProt Q9Y297)
inactive: [1] 0.024 | [2] -0.042 | [3] -0.003 | [5] -0.048

CEP57L1 (UniProt Q8IYX8)
inactive: [1] -0.078 | [2] 0.115 | [4] 0.143 | [5] 0.099

BAHCC1 (UniProt Q9P281)
UniProt Q9P281, sequence (Q9P281 whole entry, looked up): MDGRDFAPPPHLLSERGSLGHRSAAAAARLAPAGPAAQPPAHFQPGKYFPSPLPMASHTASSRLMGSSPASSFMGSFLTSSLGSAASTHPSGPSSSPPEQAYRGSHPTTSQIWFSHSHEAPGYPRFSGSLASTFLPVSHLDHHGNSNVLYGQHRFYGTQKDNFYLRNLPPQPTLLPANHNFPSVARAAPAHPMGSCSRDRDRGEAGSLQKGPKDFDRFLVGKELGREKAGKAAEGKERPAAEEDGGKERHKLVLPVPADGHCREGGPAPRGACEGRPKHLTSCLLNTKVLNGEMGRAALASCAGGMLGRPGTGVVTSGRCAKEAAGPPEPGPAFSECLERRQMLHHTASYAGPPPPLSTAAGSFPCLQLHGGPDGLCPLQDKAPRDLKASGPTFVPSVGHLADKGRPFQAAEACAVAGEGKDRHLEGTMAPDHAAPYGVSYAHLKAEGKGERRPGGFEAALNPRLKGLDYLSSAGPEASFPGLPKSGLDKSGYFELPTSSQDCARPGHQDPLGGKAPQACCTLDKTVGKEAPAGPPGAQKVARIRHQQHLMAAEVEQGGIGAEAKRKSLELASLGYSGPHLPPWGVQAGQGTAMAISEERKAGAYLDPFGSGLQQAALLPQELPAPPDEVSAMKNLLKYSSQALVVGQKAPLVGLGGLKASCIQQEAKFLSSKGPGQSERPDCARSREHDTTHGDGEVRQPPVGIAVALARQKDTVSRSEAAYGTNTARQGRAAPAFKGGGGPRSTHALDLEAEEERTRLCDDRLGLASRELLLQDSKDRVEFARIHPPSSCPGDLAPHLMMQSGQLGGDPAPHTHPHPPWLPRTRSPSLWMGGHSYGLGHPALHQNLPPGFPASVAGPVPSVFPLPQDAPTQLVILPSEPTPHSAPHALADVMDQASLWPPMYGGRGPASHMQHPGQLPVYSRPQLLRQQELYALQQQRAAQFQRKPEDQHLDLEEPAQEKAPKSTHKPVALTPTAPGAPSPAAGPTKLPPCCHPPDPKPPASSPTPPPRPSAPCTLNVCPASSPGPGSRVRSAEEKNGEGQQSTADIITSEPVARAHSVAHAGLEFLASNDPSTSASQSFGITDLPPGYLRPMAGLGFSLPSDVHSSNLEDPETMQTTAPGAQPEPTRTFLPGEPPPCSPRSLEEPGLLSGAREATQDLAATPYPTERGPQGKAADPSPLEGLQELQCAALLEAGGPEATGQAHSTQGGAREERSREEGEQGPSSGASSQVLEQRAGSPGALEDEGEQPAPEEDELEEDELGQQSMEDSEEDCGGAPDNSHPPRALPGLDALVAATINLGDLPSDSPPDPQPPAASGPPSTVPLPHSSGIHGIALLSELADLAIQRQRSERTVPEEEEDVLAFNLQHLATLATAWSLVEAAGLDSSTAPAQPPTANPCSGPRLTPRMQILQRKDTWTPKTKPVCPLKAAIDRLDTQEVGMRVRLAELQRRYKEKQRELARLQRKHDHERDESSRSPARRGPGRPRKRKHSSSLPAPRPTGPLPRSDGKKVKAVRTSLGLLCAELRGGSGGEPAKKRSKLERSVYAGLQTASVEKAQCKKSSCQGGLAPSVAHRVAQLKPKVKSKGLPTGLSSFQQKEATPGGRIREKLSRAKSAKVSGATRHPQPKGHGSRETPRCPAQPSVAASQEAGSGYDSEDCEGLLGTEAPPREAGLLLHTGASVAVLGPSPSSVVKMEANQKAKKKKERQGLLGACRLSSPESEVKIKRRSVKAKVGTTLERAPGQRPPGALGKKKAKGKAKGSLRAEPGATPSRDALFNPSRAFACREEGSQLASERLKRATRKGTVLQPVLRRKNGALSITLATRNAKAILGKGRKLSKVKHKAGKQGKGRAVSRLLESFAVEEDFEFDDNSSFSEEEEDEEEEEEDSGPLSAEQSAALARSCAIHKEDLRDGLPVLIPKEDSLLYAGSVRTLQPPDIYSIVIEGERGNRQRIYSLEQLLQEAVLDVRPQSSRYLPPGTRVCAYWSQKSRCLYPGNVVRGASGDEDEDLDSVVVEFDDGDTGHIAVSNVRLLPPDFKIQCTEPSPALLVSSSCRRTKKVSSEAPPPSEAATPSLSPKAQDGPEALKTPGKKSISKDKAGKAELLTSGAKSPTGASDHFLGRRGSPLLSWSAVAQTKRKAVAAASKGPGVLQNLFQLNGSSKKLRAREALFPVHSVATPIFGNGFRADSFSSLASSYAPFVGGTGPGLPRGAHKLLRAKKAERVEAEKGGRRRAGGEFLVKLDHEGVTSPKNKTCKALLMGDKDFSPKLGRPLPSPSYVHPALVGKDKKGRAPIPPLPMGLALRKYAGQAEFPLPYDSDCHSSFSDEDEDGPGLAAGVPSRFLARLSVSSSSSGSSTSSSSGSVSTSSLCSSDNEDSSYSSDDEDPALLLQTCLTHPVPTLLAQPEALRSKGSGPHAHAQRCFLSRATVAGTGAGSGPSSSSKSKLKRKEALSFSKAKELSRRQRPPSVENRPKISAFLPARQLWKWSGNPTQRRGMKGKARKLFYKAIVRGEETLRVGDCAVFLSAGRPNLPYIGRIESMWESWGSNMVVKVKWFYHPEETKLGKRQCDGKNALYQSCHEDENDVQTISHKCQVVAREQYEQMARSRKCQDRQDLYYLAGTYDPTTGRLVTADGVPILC
inactive: [3] 0.011 | [4] -0.187
active: [5] -0.696

CEBPZOS (UniProt A8MTT3)
inactive: [3] -0.03 | [4] -0.006 | [5] 0.018

CASC1 (UniProt Q6TDU7)
UniProt Q6TDU7, sequence (Q6TDU7 whole entry, looked up): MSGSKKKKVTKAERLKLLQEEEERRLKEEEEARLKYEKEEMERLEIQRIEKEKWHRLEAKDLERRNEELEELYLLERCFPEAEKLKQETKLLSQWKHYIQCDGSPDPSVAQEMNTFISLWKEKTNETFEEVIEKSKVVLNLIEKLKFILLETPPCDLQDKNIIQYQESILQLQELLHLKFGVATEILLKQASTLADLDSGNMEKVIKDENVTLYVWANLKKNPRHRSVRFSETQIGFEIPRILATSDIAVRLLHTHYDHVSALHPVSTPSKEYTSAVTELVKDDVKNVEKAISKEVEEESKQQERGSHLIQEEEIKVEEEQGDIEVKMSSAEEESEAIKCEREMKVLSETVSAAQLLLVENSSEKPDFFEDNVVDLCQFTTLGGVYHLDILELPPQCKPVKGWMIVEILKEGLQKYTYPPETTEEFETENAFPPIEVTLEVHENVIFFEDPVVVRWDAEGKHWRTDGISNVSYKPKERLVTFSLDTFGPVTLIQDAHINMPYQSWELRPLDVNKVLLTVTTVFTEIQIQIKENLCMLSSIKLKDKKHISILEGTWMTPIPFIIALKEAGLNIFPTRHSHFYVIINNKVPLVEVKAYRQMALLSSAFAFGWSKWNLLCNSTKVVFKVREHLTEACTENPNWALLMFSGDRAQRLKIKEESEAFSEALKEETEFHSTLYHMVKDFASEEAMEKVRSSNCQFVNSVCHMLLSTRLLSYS
inactive: [1] -0.256 | [2] 0.037 | [5] 0.046

C1orf131 isoform 5 (UniProt Q8NDD1)
inactive: [3] 0.096 | [4] -0.009 | [5] -0.108

CACUL1 (UniProt Q86Y37)
inactive: [3] -0.046 | [4] 0.088 | [5] 0.111

CDC25A (UniProt P30304)
inactive: [4] -0.064

C9orf72 (UniProt Q96LT7)
inactive: [1] -0.012 | [2] 0.049 | [4] -0.028 | [5] 0.002

C6orf120 (UniProt Q7Z4R8)
UniProt Q7Z4R8, sequence (Q7Z4R8 whole entry, looked up): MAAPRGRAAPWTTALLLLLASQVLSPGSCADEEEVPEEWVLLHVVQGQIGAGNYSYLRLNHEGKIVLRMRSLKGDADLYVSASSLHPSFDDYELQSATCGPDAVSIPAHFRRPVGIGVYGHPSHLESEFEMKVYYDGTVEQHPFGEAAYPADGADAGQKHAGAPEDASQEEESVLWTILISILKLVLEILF
inactive: [1] -0.101 | [2] -0.015 | [4] -0.131 | [5] 0.137

ATG4D (UniProt Q86TL0)
inactive: [1] -0.011 | [2] 0.057 | [4] 0.041

C8orf88 (UniProt P0DMB2)
UniProt P0DMB2, sequence (P0DMB2 whole entry, looked up): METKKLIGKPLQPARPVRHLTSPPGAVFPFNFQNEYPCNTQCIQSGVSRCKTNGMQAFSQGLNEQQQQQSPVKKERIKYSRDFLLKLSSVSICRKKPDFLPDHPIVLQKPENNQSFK
inactive: [1] 0.033 | [2] 0.051 | [4] 0.051 | [5] -0.002

CARHSP1 (UniProt H3BNU9)
inactive: [1] -0.034 | [2] -0.224 | [5] 0.094

CAPNS1 (UniProt K7ES78)
inactive: [3] -0.094 | [4] -0.216

CANX (UniProt D6RHJ3)
inactive: [3] 0.072

ATF7IP2 (UniProt Q5U623)
inactive: [1] 0.162 | [2] 0.01 | [3] 0.101 | [5] 0.017

CEP295 isoform 3 (UniProt Q9C0D2)
inactive: [1] -0.154 | [2] 0.045 | [5] 0.024

CASP7 isoform 3 (UniProt P55210)
inactive: [1] 0.035 | [2] -0.02 | [4] -0.105

ATPSCKMT (UniProt Q6P4H8)
inactive: [1] 0.111 | [2] -0.006 | [4] 0.023

BBS7 (UniProt Q8IWZ6)
inactive: [3] 0.035 | [4] -0.358 | [5] 0.181

CHD9 (UniProt Q3L8U1)
inactive: [3] -0.074 | [4] 0.236 | [5] 0.232

CD80 (UniProt P33681)
inactive: [3] 0.032 | [4] 0.018 | [5] 0.048

C3AR1 (UniProt Q16581)
inactive: [1] 0.121 | [2] 0.024 | [5] -0.083

CHD4, A0A2R8Y521
inactive: [4] -0.136

B3GALT6 (UniProt Q96L58)
inactive: [1] 0.055 | [2] 0.041 | [4] 0.269

ATXN2 (UniProt F8WB06)
inactive: [4] -0.014

CDK11A (UniProt Q9UQ88)
inactive: [1] -0.046 | [2] 0.025 | [4] 0.091 | [5] 0

BUD13 (UniProt Q9BRD0)
UniProt Q9BRD0, sequence (Q9BRD0 whole entry, looked up): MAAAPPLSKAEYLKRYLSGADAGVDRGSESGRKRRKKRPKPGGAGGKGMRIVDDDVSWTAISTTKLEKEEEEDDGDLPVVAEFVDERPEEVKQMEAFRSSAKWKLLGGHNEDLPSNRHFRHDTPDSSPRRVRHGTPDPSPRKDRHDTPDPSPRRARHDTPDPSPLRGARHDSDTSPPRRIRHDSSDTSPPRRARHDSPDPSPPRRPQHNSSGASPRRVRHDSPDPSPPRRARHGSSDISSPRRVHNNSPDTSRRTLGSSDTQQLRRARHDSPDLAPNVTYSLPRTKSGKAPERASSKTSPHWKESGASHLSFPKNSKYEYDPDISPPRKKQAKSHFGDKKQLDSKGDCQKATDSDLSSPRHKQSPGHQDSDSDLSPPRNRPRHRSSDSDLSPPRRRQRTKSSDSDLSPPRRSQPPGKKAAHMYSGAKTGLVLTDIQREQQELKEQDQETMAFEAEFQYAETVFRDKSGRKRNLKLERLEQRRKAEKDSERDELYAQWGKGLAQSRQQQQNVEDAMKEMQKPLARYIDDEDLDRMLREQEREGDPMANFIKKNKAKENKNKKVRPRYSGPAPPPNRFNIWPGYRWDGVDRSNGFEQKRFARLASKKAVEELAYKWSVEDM
inactive: [1] -0.037 | [2] 0.068 | [4] -0.162 | [5] 0.029

BICRA (UniProt Q9NZM4)
inactive: [1] -0.077 | [2] 0.208 | [4] -0.122 | [5] -0.142

CDKL5 (UniProt O76039)
inactive: [3] 0.043 | [4] -0.139 | [5] -0.132
